Results from PubChem BioAssay (Tox21).
Where “and” joins values, the source holds several entries; their conditions need not be identical. Identical values can stand only once. Results filed as inconclusive are left out. Values without a mark were called inactive. Calls of active or inactive are those of the source. Calls come from the whole dose curve; as a rule, active = well fitted activation curve with a large enough effect in the repeat runs; inconclusive = weak or mixed curves; inactive = flat fitted curve, though single readings scatter.

assay: A CellTox Green Cytotoxicity Assay to monitor cytotoxicity in HepG2 cells - 40 hour (AID 1224879); settings: CellTox Green fluorescence; series mostly up to 76.8 µM; cytotoxicity increase: at the top concentration; note: nearly all actives have a fitted effect of over 40% in size
Excerpt: National Center for Advancing Translational Sciences [NCATS]
NIH Chemical Genomics Center [NCGC]
U.S. Environmental Protection Agency [EPA]
National Institutes of Environmental Health Sciences [NIEHS]
National Toxicology Program [NTP]
Cell-based models are critical for drug discovery. Determining the natural cytotoxic effects resulting from test compounds is an essential research activity. A CellTox Green Cytotoxicity Assay to monitor cytotoxicity in real time of continues cell culture during 40 hours of the compound treatment was used to screen Tox21 10K library compounds in HepG2 cells. CellTox Green Cytotoxicity Assay is a nonlytic, homogeneous, biofluorescent method to measure cytotoxicity in cell culture after experimental manipulation. The assay system uses a proprietary asymmetric cyanine dye that is excluded from viable cells but preferentially stains the dead cell's DNA. […] Viable cells produce no appreciable increases in fluorescence. Therefore, the fluorescence signal produced by the binding interaction with dead cell DNA is proportional to cytotoxicity.
The mixture of HepG2 cell suspension and reagents were dispensed at 600cells/6 ul/well in 1536-well tissue culture treated black solid bottom plates using a Multidrop dispenser. After the assay plates were incubated at a 37 C/5% CO2 incubator for 5 hours, 23 nL of compounds dissolved in DMSO, positive and negative controls was transferred to the assay plate by a pintool work station. The plates were incubated at 37 C for 40 hours. The fluorescence intensity were measured at 0h, 8h, 16h, 24h, 32h and 40h time points using ViewLux plate reader during compound treatment.
% is set by controls: 0 for no effect and ±100 for the full control effect; potency is the fitted concentration of half-maximal effect.

Row | Compound | cytotoxicity increase | Potency
1 | O=C(Cl)OCCOCCOC(=O)Cl | 0.786% | 
2 | CCCCC(CC)COC(=O)c1c(Br)c(Br)c(Br)c(Br)c1C(=O)OCC(CC)CCCC (stereo not given) | -12.7% [at 35.3 µM] | 
3 | CCC(C)Cl (stereo not given) | -0.268% | 
4 | N#CC1(N=NC2(C#N)CCCCC2)CCCCC1 | -0.881% | 
5 | CN1C[C@H](C(=O)N[C@]2(C)O[C@@]3(O)[C@@H]4CCCN4C(=O)[C@H](Cc4ccccc4)N3C2=O)C=C2c3cccc4[nH]cc(c34)C[C@H]21 | 29.4% | 
6 | FC(F)OC(F)(F)C(F)Cl (stereo not given) | 0.688% | 
7 | O=C(O)C(F)(F)C(F)(F)C(F)(F)C(F)(F)C(F)(F)C(F)(F)C(F)(F)C(F)(F)F | 0.0384% | 
8 | CCOC(C(=O)OCCN(C)C)(c1ccccc1)c1ccccc1 | 2.76% [at 35.3 µM] | 
9 | C=CC(C)(CCC=C(C)C)OC(=O)c1ccccc1N (stereo not given) | -2.42% | 
10 | C=CCOC(=O)C(C)(C)OC(=O)c1cc(-n2c(=O)cc(C(F)(F)F)n(C)c2=O)ccc1Cl | -8.35% | 
11 | C=CCSSCC=C | 11.7% | 
12 | CCCC[P+](CC)(CCCC)CCCC (tested in a mixture with another compound) | 1.12% | 
13 | CN(C1CCCCC1)C1CCCCC1 | -11% | 
14 | O=P(OCC(Br)CBr)(OCC(Br)CBr)OCC(Br)CBr (stereo not given) |  | inactive
15 | CCN(C(C)=O)c1cccc(-c2ccnc3c(C#N)cnn23)c1 | -18.9% [at 35.3 µM] | 
16 | CCCSP(=S)(OCC)Oc1ccc(SC)cc1 (stereo not given) | 0.258% | 
17 | CC(=O)OC(c1ccccc1)C(Cl)(Cl)Cl (stereo not given) |  | 21.9 µM (active)
18 | CCC(=O)O[C@@H]1C=C2CCC3C(CCC4(C)C3CC[C@@H]4OC(=O)CC)C2CC1 (stereo not given in full) | -7.53% [at 35.3 µM] | 
19 | CCCCCCCCP(=O)(O)O | -4.69% | 
20 | CON(C)C(=O)Nc1ccc(Cl)cc1 | -5.94% | 

Row | Compound | cytotoxicity increase | Potency
21 | ClCc1ccccc1Cl | 0.839% | 
22 | Cc1ccccc1 | -1.07% | 
23 | CC(Oc1cccc(Cl)c1)C(=O)O (stereo not given) | -4.09% | 
24 | O=C([O-])c1ccccn1.O=C([O-])c1ccccn1.O=C([O-])c1ccccn1.[Cr+3] | -1.07% | 
25 | CCCN(CCOc1c(Cl)cc(Cl)cc1Cl)C(=O)n1ccnc1 |  | 43.6 µM (active)
26 | CC(C)c1ccc(NC(=O)N(C)C)cc1 | -8.19% | 
27 | CCCCCCCCn1sccc1=O |  | 43.7 µM (active) and 20.4 µM (active)
28 | NNCCO | 0.644% | 
29 | N#CC(C#N)=Cc1ccc(O)c(O)c1 | 15.4% [at 35.3 µM] | 
30 | COC(=O)C1(O)c2ccccc2-c2ccccc21 | -8.65% | 
31 | O=S(=O)(Cl)Cl | -4.03% | 
32 | Nc1c(Br)cc(Br)c2c1C(=O)c1ccccc1C2=O | -11% [at 15.8 µM] | 
33 | O=C(CCl)CCl |  | 25.5 µM (active)
34 | O=C(NCNC(=O)NC1C(=O)NC(=O)N1CO)NC1C(=O)NC(=O)N1CO (stereo not given) | -10.7% | 
35 | CCSCc1ccccc1OC(=O)NC | -19.2% | 
36 | CCOP(=S)(S)OCC | 2.7% | 
37 | O=C(O)C(F)(F)C(F)(F)C(F)(F)C(F)(F)C(F)(F)F | 0.133% | 
38 | c1ccc2c(c1)-c1cccc3cccc-2c13 |  | inactive
39 | CC(C)(C)N(NC(=O)c1ccc(Cl)cc1)C(=O)c1ccccc1 | 2.77% | 
40 | CCNC(=O)NC(=O)/C(C#N)=N/OC | 1.34% | 
